HEK293 cAMP ctrl – parental HEK293 cAMP activation (counter-screen); parental HEK293 CNG cAMP sensor, membrane potential fluorescence; Potency, µM (titrated, usually from 57.1 µM), usual class: activators; 2.5% of 73,000 active; note: nearly all actives have a fitted effect of over 55% in size
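Parental HEK 293 cells stably expressing a modified CNG channel (no TSHR) report cAMP rise as membrane depolarization. Membrane potential dye with 100 uM RO 20-1724 was loaded for 60 min at room temperature, then compound added for 30 min; fluorescence read at 590 nm.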
UbGFP stabilizer – proteasome inhibitors stabilizing ubiquitin-GFP reporter; 67,000 tested, under 10 active; Ubiquitin-GFP reporter cells, proteasome inhibition, GFP fluorescence; response scale: untreated = 0%, 10 µM MG-132 = 100%; Potency, µM (titrated, usually from 45.9 µM), most hits filed as activators; AID 526; active = well fitted activation curve with a large enough effect, not every such curve was filed as active; inconclusive = small, poorly fitted or top-dose-only effect, or another doubt; inactive = no such curve, though single readings can be large or run the other way
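U2OS cells stably expressing ubiquitin(G76V)-GFP, seeded overnight in 0.5% FBS medium, were exposed to compounds (qHTS, 46 uM to 2.9 nM) for 4 hr at 37 °C. GFP-positive cells were counted by laser cytometry (488 ex/515 em), normalized between basal and 10 uM MG-132.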
GBA mod – modulators of human glucocerebrosidase; 1.1% of 48,000 active; P04062; purified enzyme, resorufin glucoside fluorescence (screen aimed at inhibitors), 20 min; Potency, µM; in the data active = potency below about 15 µM; inconclusive = mostly about 16 µM to 33 µM;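 note: the screen sought inhibitors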
Target sequence (P04062 whole entry, looked up): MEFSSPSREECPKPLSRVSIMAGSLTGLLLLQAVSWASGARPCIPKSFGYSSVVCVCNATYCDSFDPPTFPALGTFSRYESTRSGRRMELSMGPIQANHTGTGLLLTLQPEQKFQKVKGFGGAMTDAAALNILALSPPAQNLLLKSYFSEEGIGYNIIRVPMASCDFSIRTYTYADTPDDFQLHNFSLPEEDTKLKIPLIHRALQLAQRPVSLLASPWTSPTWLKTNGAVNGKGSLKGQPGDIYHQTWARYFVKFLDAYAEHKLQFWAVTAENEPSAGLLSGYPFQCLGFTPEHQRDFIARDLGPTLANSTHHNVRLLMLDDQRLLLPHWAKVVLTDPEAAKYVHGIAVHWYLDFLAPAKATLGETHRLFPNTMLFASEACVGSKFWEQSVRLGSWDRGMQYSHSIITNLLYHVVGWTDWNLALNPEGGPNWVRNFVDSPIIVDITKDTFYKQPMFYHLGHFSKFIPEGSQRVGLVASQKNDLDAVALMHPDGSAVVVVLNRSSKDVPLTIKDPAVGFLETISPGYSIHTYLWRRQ
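Normal human glucocerebrosidase (0.2 nM final) was assayed with resorufin β-D-glucopyranoside (30 uM final) in 50mM citric acid/KH2PO4, 10mM sodium taurocholate, 0.01% tween-20, pH 5.9. Compounds were titrated; fluorescence (Ex 548, Em 600) read after 20 min at RT.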
USP2a inhib – blocks human ubiquitin-specific protease USP2a; USP2a enzymatic assay, qHTS inhibition; Potency, µM (series often up to 38.3 µM), usual class: inhibitors; 0.1% of 60,000 active; AID 927; note: nearly all actives have a fitted effect of over 60% in size
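Coupled readout: USP2-cleaved Ub-PLA2 (20nM final) turns over NBD C6-HPC (20uM final), Ex 460nm/Em 535nm after 2.5 h, time-zero read flagging artifacts. Enzyme (20nM final, pH 8.0 Tris) given 30 min RT with compound first; NEM defines full inhibition.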
TSHR agonist – agonists of human thyroid stimulating hormone receptor. AID 926. P16473. HEK293-CNG-TSHR cells (CNG channel as cAMP sensor), membrane potential dye, cAMP. Potency, µM (top dose mostly 57.1 µM), usual class: activators. 0.48% of 73,000 active; active = well fitted activation curve with a large enough effect in the main read-out, with a control signal flat, not every such curve was filed as active; inconclusive = small, poorly fitted or top-dose-only effect, or a change in a side signal; inactive = no such curve, though single readings can be large or run the other way; reference of the percent scale not stated here;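 note: the control signal comes from parental cells without the receptor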
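HEK 293 cells stably expressing TSHR and a modified CNG channel, with CNG-only parental cells as counterscreen, were preloaded 60 min at room temperature with membrane potential dye containing 100 uM RO 20-1724. Compound exposure was 30 min, and depolarization was read as fluorescence at 590 nm.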
PK Bst – pyruvate kinase (B. stearothermophilus) modulation | purified pyruvate kinase, luminescence ATP production; ribose 5-phosphate activator present at AC10 | Potency, µM | 1.2% of 51,000 active; in the data active = potency below about 11 µM; inconclusive = mostly about 12 µM to 25 µM;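 the screen sought inhibitors and activators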
Each line names hits and unclear results; the compound was inactive in the other large screens; ! = not confirmed by another sample. A selection: hits, their analogues and other compounds. The true share with any hit is near 4.1%. Unless noted, calls come from the whole dose curve; as a rule, active = well fitted curve in the direction sought with a large enough effect; inconclusive = small, poorly fitted or top-dose-only effect, or another doubt; inactive = no such curve, though single readings can be large; an effect the other way counts as inactive or inconclusive.

O=C(Nc1ccncc1)c1c(O)c2ccccc2n(Cc2ccccc2)c1=O	none (no result: HEK293 cAMP ctrl, UbGFP stabilizer, GBA mod, USP2a inhib, TSHR agonist)
COc1cc2c(cc1OC)[C@]13CCN4CC5=CCO[C@@H]6CC(=O)N2[C@@H]1[C@H]6[C@@H]5C[C@H]43	none (no result: GBA mod, USP2a inhib, PK Bst)
CNC(Cc1c[nH]c2ccccc12)C(=O)O (stereo unspecified)	none (no result: HEK293 cAMP ctrl, UbGFP stabilizer, GBA mod, TSHR agonist, PK Bst)
CN(N=O)c1cc(O)ccc1O	USP2a inhib 16µM (no result: GBA mod, PK Bst)
Cc1cc(NC(=O)COC(=O)c2c(C)nn(Cc3ccccc3Cl)c2Cl)no1	HEK293 cAMP ctrl inconclusive, TSHR agonist inconclusive
CCCC[C@@H]1C[C@H]1C(NP(=O)(c1ccccc1)c1ccccc1)c1ccc(Cl)cc1 (stereo partly specified)	HEK293 cAMP ctrl 2.5µM, TSHR agonist inconclusive (no result: UbGFP stabilizer, GBA mod, USP2a inhib, PK Bst)
C=C[C@@H]1CN2CC[C@H]1C[C@H]2[C@@H](O)c1ccnc2ccccc12	HEK293 cAMP ctrl inconclusive, TSHR agonist inconclusive (no result: GBA mod, USP2a inhib, PK Bst)
COc1ccccc1OCCCn1cc(C(=O)c2ccco2)c2ccccc21	HEK293 cAMP ctrl 32µM, TSHR agonist inconclusive (no result: GBA mod)
CC[C@H]1[C@@H]2C[C@@H]3[C@@H]4N(C)c5ccccc5[C@@]45C[C@@H]([C@H]2[C@@H]5O)N3[C@@H]1O	HEK293 cAMP ctrl inconclusive, TSHR agonist inconclusive (no result: GBA mod, USP2a inhib, PK Bst)
O=C(Nc1cccnc1)c1c(O)c2c(n(Cc3ccccc3)c1=O)CCCC2	HEK293 cAMP ctrl 13µM, TSHR agonist inconclusive
CC(C)(C)[C@@]1(O)C[C@@H]2OC(=O)C[C@@]23C(=O)O[C@H]2OC(=O)[C@@H](O)[C@]231	none (no result: GBA mod, USP2a inhib, PK Bst)
CCCCCC[C@H]1C(=O)O[C@@H](C)[C@H](NC(=O)c2cccc(NC=O)c2O)C(=O)O[C@@H](C)[C@@H]1OC(=O)CC(C)C	HEK293 cAMP ctrl inconclusive, TSHR agonist inconclusive (no result: GBA mod, USP2a inhib, PK Bst)
CCCCCCn1c(O)c(C=NC2CCCCC2N)c(=O)[nH]c1=O (stereo unspecified)	PK Bst 2.7 (no result: TSHR agonist)
C[C@@H](Cc1cccc(C(F)(F)F)c1)NCCCc1ccccc1	HEK293 cAMP ctrl 40µM, TSHR agonist inconclusive (no result: GBA mod, USP2a inhib, PK Bst)
Cc1nn(Cc2ccccc2Cl)c(Cl)c1C(=O)OCC(=O)NCc1ccco1	HEK293 cAMP ctrl 25µM, TSHR agonist inconclusive
O=C(CSc1nnc2c3c4c(sc3ncn12)CCCC4)NCc1ccco1	HEK293 cAMP ctrl 13µM, TSHR agonist inconclusive
COc1ccc(C2=NCC(=O)N(CC(=O)NCc3ccco3)c3sc4c(c32)CCCC4)cc1OC	none (no result: TSHR agonist)
CN(C)[C@@H]1C(=O)C(C(N)=O)=C(O)[C@]2(O)C(=O)C3=C(O)c4c(O)cccc4[C@@](C)(O)[C@@H]3C[C@@H]12	none (no result: GBA mod, USP2a inhib, PK Bst)
CN(C)Cc1c[nH]c2ccccc12	TSHR agonist 16µM! (no result: GBA mod, PK Bst)
CN(C)c1ccc2c(c1)N=C(c1ccco1)OP2(=S)N1CCOCC1 (stereo unspecified)	TSHR agonist 16µM
CCN1C[C@@]2(COC(=O)c3ccccc3N3C(=O)C[C@H](C)C3=O)CC[C@H](OC)[C@@]34[C@@H]5CC6[C@@H](OC)C[C@@](O)([C@H]5[C@H]6OC)C(O)([C@@H]13)[C@@H](OC)[C@H]24	none (no result: GBA mod, USP2a inhib, PK Bst)
CCN(CC)C(=O)N[C@@H]1C=C2c3cccc4[nH]cc(c34)C[C@@H]2N(C)C1	HEK293 cAMP ctrl 16µM!, TSHR agonist inconclusive (no result: GBA mod, USP2a inhib, PK Bst)
